Source: PubChem BioAssay
Hits are enriched below; roughly 2.4% of the tested compounds scored in any of these assays.
WRN inhibitor: blocks human WRN helicase; Q14191; WRN helicase unwinding, fluorescent forked duplex, kinetic; Potency, µM (doses to about 114 µM), for the others: top-dose activity change, negative = inhibition, hits mostly inhibitors; 360,000 tested, 0.46% active; AID 651768; also: % is scaled to controls: 0 for no effect and ±100 for the full control effect; nearly all actives have a fitted effect of over 55% in size
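Fluorescence dequenching readout, ex 525 nm/em 598 nm, kinetic mode: forked duplex DNA (100 nM final) with adjacent fluorophore and quencher unwound by WRN (20 nM final) with 2 mM ATP. Compound preincubation 15 min, room temperature.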
Pol kappa inh: DNA polymerase kappa (human) inhibition; Q9UBT6; purified Pol kappa, fluorescent DNA synthesis assay, 10 min; Potency, µM (doses to about 107 µM), inactives show top-dose activity, negative = inhibition, most hits filed as inhibitors; 400,000 tested, 0.53% active; also: % is scaled to controls: 0 for no effect and ±100 for the full control effect
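Here, compound and 10 nM enzyme are combined for 15 min at room temperature; adding 50 nM substrate (final) starts DNA synthesis, tracked by fluorescence at 0 and 10 min against buffer-only wells.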
POLB inh: inhibitors of human DNA polymerase beta; P06746; Pol beta primer extension/strand displacement, fluorescence kinetic; Potency, µM (doses to about 114 µM), inactives show top-dose activity change, negative = inhibition, usual class: inhibitors; 340,000 tested, 1.3% active; AID 485314; also: % is scaled to controls: 0 for no effect and ±100 for the full control effect
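10 nM enzyme + cpd, 15 min RT; start with substrate 50 nM final; read 0 min and after 10 min RT. Corrected, normalized data; 4-parameter Hill curve fit.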
Pol eta inh: DNA polymerase eta (human) inhibition; Q9Y253; Potency, µM (series often up to 114 µM), for the others: at the top dose activity change, negative = inhibition, hits mostly inhibitors; AID 588591; recombinant Pol eta, fluorescent DNA replication assay; 390,000 tested, 1.2% active; also: % is scaled to controls: 0 for no effect and ±100 for the full control effect
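Pol eta (10 nM) was preincubated with compounds for 15 min at room temperature, after which fluorescent replication substrate (50 nM final) was added to start the reaction. Fluorescence was read kinetically at 0 and 10 min.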
POLI inh: DNA polymerase iota (human) inhibition | Q9UNA4 | Pol iota fluorescent replication assay, 10 min | Potency, µM (highest dose often 115 µM), for inactives: top-dose activity, negative = inhibition, usual class: inhibitors | 390,000 tested, 1% active | AID 588590
Target sequence (Q9UNA4 whole entry, looked up): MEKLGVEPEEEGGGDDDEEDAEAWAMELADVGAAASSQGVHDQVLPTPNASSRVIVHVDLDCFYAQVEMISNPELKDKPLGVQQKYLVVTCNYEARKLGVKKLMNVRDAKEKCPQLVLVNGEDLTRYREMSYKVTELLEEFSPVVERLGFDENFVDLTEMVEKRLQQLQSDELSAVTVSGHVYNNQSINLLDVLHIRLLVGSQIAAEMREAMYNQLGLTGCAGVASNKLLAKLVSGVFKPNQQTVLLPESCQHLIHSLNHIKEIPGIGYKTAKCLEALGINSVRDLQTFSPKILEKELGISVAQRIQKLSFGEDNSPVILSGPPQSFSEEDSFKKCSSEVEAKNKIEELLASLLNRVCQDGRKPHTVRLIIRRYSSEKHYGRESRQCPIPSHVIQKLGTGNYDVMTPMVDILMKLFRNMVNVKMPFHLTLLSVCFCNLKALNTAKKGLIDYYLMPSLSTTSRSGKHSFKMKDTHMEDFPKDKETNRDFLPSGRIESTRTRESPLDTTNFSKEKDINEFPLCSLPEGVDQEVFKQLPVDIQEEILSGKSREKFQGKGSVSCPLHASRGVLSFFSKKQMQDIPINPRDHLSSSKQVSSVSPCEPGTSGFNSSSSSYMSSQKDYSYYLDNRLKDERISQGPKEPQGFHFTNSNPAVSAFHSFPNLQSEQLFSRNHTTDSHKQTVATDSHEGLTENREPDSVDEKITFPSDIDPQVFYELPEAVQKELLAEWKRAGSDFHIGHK
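Pol iota at 10 nM preincubated 15 min with compounds at room temperature; reaction started with fluorescent substrate, 50 nM final. Fluorescence read kinetically at 0 and 10 min; buffer-only wells as negative control.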
FEN1 inh: human FEN1 inhibition. Recombinant FEN1 flap cleavage, fluorescence, 15 min. Potency, µM (highest dose often 114 µM), inactives show at the top dose activity change, negative = inhibition, actives largely listed as inhibitors. 390,000 tested, 0.35% active. AID 588795; also: % is scaled to controls: 0 for no effect and ±100 for the full control effect; nearly all actives have a fitted effect of over 65% in size
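Steps: FEN1 (10 nM) dispensed; compound added by pin tool; 15 min at room temperature; substrate added to 50 nM final; reads at 0 min and 15 min; data normalized and fitted (four-parameter Hill).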
The depositor's hits bear a star; u = inconclusive; x = no result given; ! = not confirmed by another sample; [ ] = dose if it differs, or a comment. Calls follow the shape of the dose curve; as a rule, active = well fitted curve in the direction sought with a large enough effect; inconclusive = small, poorly fitted or top-dose-only effect, or another doubt; inactive = no such curve, though single readings can be large; an effect the other way counts as inactive or inconclusive. Potency is read from the fitted curve at half-maximal effect.

SMILES | WRN inhibitor | Pol kappa inh | POLB inh | Pol eta inh | POLI inh | FEN1 inh
CCOC(=O)Cc1cn2c(=O)cc(CSCC(=O)Nc3ccc(C)c(C)c3)nc2s1 | -26% | -20% | u | 89µM* | u | 36%
CCCNC(=O)c1c(C)nn(-c2cccc(C)c2)c1-n1cccc1 | x | -1% | 0% | -6% | 27% | 19%
CCS(=O)(=O)N1Cc2ccccc2CC1C(=O)N1CCN(c2ccccc2)CC1 (stereo not drawn) | u | u | 35µM* | 16µM* | u | -16%
CC(C)(C)C(=O)COC(=O)c1c2c(nc3ccccc13)CCC2 | -12%[57.1 µM] | -11% | 18µM* | 79µM* | u | 2%
C#CCOCCOCCOCCNc1nc(N2CCN(C(=O)CCCCCCCCCCNC(=O)Cn3cc(C[C@@H](C)O)nn3)CC2)nc(N2CCN(C(=O)CCCCCCCCCCNC(=O)[C@H](CCCCN)n3cc(CCCC(=O)O)nn3)CC2)n1 | 1% | -1% | x | 5% | -23% | 1%
CCOc1ccc(C(=O)N/N=C/c2cc([N+](=O)[O-])cs2)cc1 | -4%[11.6 µM] | -28% | 14µM* | 33% | 35µM* | 2%
CC(C)(C)n1ncc2c(=O)n(Cc3ccc(OC(F)(F)F)cc3)cnc21 | x | -8% | x | x | -8% | -23%
COC(=O)c1csc(C(=O)c2c[nH]c3ccccc23)n1 | x | 0%[60.1 µM] | x | x | x | x
COc1ccccc1N1CCN(C[C@@H](C(=O)NC(C)(C)C)c2ccccc2)CC1 | x | -7%[19.4 µM] | x | x | x | x
O=C(Nc1ccc2c(c1)CCCN2C(=O)c1cccs1)c1cccc(C(F)(F)F)c1 | x | -6%[60.1 µM] | 10% | -7% | -3% | -22%
Cc1ccc(-c2cc(C(F)(F)F)n3nc(C(=O)Nc4sc5c(c4C#N)CCC(C)C5)cc3n2)cc1 (stereo not drawn) | x | -2% | 12% | -20% | 16% | -3%
COc1ccc(CNC(=O)COC(=O)c2ccccc2C(=O)c2ccccc2)cc1 | -9% | -15% | 1% | -8% | 3% | 3%
CC(Cc1ccc(O)c(O)c1)C(C)Cc1ccc(O)c(O)c1 (stereo not drawn) | 18µM* | 10µM* | x | 28µM* | 45µM* | u
COc1ccc(-c2cc(=O)c3cc(C)ccc3[nH]2)cc1 | -6% | -11% | 4% | 9% | 79µM* | -6%
CC[C@H](C)[C@H](NC(=O)[C@H](Cc1ccc(O)cc1)NC(=O)[C@@H](NC(=O)[C@H](CCCN=C(N)N)NC(=O)[C@@H](N)CC(=O)O)C(C)C)C(=O)N[C@@H](Cc1ccc(N)cc1)C(=O)N1CCC[C@H]1C(=O)N[C@@H](Cc1ccccc1)C(=O)O | x | 17%[60.1 µM] | x | x | x | x
COc1ccccc1N(/N=C1\Sc2ccccc2C1=O)C(C)=O | -8%[11.6 µM] | 2% | 2% | 89µM* | u | -18%
COc1ccc(-c2nc3cnc(N4CCN(C)CC4)nc3n(C)c2=O)cc1 | x | -3%[60.1 µM] | x | x | x | x
CCN(C(=O)CSc1nnc(-c2cc(OC)c(OC)c(OC)c2)o1)c1ccccc1 | x | u | 10µM* | 2% | u | -20%
Cc1cccc(N2CCN(c3ccc(C(=O)O)cc3NC(=O)c3cccc(Cl)c3)CC2C)c1 (stereo not drawn) | x | -7% | 32µM* | 0% | -16% | 13%
Cn1cnnc1Sc1ccc(/C=C/C(=O)c2ccc(O)cc2)cc1[N+](=O)[O-] | -18%[57.1 µM] | -10% | 39% | 50µM* | u | u
Cc1cccc2c1-c1sc(C(=O)Nc3cccc([N+](=O)[O-])c3C)cc1CO2 | -3% | -9% | 0.2µM* | -6% | 7% | -9%
Cc1cc(=O)oc2cc(NC(=O)[C@H](CCCCN)NC(=O)[C@H](CC3CCCCC3)NC(=O)OCC3c4ccccc4-c4ccccc43)ccc12 | x | 1%[60.1 µM] | x | x | x | x
Cc1ccc(CNC(=O)C2CCN(c3nn4cc(-c5ccc(F)cc5)nc4s3)CC2)cc1 | x | -17% | -2% | 0% | 11% | 1%
CCC[C@@H]1CCCO[C@@](C(=O)NCc2cc(C)n(C)n2)(C(F)(F)F)C1 | 5% | u | x | -19% | 89µM*! | -14%
O=C(CCN1C(=O)/C(=C/C=C/c2ccccc2)SC1=S)Nc1ccccn1 | -9% | -5% | 1% | -26% | 100% | 0%
CC(C)c1nnc(NC(=O)c2nc(S(=O)(=O)Cc3ccccc3F)ncc2Cl)s1 | 26% | 10% | 6% | -5% | u | -3%
CCc1ccc(C(=O)NC2=NC(c3cc(OC)ccc3OC)CC(=O)N2)cc1 (stereo not drawn) | x | 8% | 13% | -3% | 10% | 0%
